Test results reported in the supplement of paper PMC10498489.
About 330 (14%) of roughly 2,300 compounds showed activity. Not all results are given here. Unmarked numbers belong to inactive results.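 Rule for the calls: active = median modified Z-score above 1.96; inactive = 1.96 or below.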

test system: HepG2 Srxn1-GFP reporter cells (+30 nM CDDO-Me); assay: Srxn1-GFP intensity median modified Z-score relative to plate median; higher = stronger NRF2 / oxidative stress reporter activation, active = hit call of the paper; settings: 10 µM; exposure time: 24h
How it was run: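 Each value is the replicate median of a per-plate modified Z-score for GFP intensity in HepG2 Srxn1-GFP BAC reporter cells. The cells (20,000 per well, 96-well plates, three replicate plates) received compound at 10 μM together with an NRF2 activator at 30 nM for 24 h, in ≤0.1% DMSO. Cytoplasmic GFP was quantified per cell from confocal images of formaldehyde-fixed, Hoechst-stained cells, leaving out images with fewer than 100 cells, and scaling used 1.4826 × median absolute deviation.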

| SMILES | Srxn1-GFP intensity median modified Z-score |
| --- | --- |
| CCCCCc1c2c(cc(O)c1C(=O)O)OC(=O)c1c(cc(OC)cc1C(=O)CCCC)O2 [euspeclibcmpd1731] | 4.46 (active) |
| NCCOB(c1ccccc1)c1ccccc1 [euspeclibcmpd2465] | 7.48 (active) |
| CC(=O)OCC(=O)[C@@]1(O)CCC2C3CC=C4CC(=O)CC[C@]4(C)C3[C@@H](O)C[C@@]21C (stereo partly drawn) [euspeclibcmpd151] | -0.58 |
| CC(=O)OC=C1CSC2C(NC(=O)Cc3cccs3)C(=O)N2C1C(=O)O (stereo not drawn) [euspeclibcmpd2267] | 0.967 |
| CC(=O)O[C@H]1CC[C@@]2(C)C(CC[C@]3(C)C2CC=C2C4CC(C)(C)CC[C@]4(C)CC[C@]23C)C1(C)C (stereo partly drawn) [euspeclibcmpd1641] | -0.192 |
| OC[C@@H](O)[C@@H](O)[C@@H](O)[C@H](O)[C@@H](O)CO [euspeclibcmpd1702] | -0.744 |
| CCOC(=O)C(CCc1ccccc1)NC(C)C(=O)N1C(C(=O)O)C[C@@H]2CCC[C@@H]21 (stereo partly drawn) [euspeclibcmpd722] | -0.468 |
| Oc1ccc2ccccc2c1 [euspeclibcmpd1176] | 1.48 |
| CC(C)C=CC=CCC(=O)N[C@@H](CC(N)=O)C(=O)N[C@@H]1C(=O)N[C@H](c2ccc(O)cc2)C(=O)N[C@H](CCCN)C(=O)N[C@H]([C@H](C)O)C(=O)N[C@@H](c2ccc(O)cc2)C(=O)N[C@H](c2ccc(O)cc2)C(=O)N[C@@H]([C@H](C)O)C(=O)N[C@@H](Cc2ccccc2)C(=O)N[C@H](CCCN)C(=O)N[C@@H](c2ccc(O[C@@H]3O[C@H](CO)[C@H](O)[C@@H](O)[C@@H]3O[C@@H]3O[C@H](CO)[C@@H](O)[C@H](O)[C@H]3O)cc2)C(=O)NC(C(C)O)C(=O)N[C@@H](c2ccc(O)cc2)C(=O)NCC(=O)N[C@@H](CC(C)C)C(=O)N[C@H](C)C(=O)N[C@@H](c2ccc(O)c(Cl)c2)C(=O)O[C@@H]1C(N)=O (stereo partly drawn) [euspeclibcmpd1079] | 0.139 |
| O=C(Nc1ccc([N+](=O)[O-])cc1Cl)c1cc(Cl)ccc1O [euspeclibcmpd562] | 2.35 (active) |
| COc1ccc(-c2coc3c4c(c(CC=C(C)C)c(OC)c3c2=O)OC(C)(C)C=C4)cc1OC [euspeclibcmpd2197] | -0.274 |
| COc1cc2c(cc1OC)C1C(=O)c3ccc4c(c3O[C@@H]1CO2)C=CC(C)(C)O4 (stereo partly drawn) [euspeclibcmpd1734] | 12.7 (active) |
| O=C(O)/C=C/C=C/c1ccccc1 [euspeclibcmpd1620] | -0.147 |
| CN(C)c1cc(NC(=O)CNC(C)(C)C)c(O)c2c1C[C@H]1C[C@H]3[C@H](N(C)C)C(=O)C(C(N)=O)C(=O)[C@@]3(O)C(=O)C1C2=O (stereo partly drawn) [euspeclibcmpd1297] | -0.316 |
| CC(C)C(NC(=O)[C@H](CC(=O)O)NC(=O)[C@H](CCCCN)NC(=O)[C@@H](N)CCCN=C(N)N)C(=O)N[C@@H](Cc1ccc(O)cc1)C(=O)O (stereo partly drawn) [euspeclibcmpd1282] | -0.1 |
| COC(=O)/C=C/c1cc(OC)c(OC)c(OC)c1 [euspeclibcmpd2136] | 0.7 |
| NC(O)=NO [euspeclibcmpd156] | 0.197 |

| SMILES | Srxn1-GFP intensity median modified Z-score |
| --- | --- |
| OC[C@H]1O[C@@H](O[C@H]2[C@H](O)[C@@H](O)[C@@H](O)O[C@@H]2CO)[C@H](O)[C@@H](O)[C@@H]1O [euspeclibcmpd2099] | -0.374 |
| CC(=O)OCC(=O)[C@@]1(O)[C@H](C)CC2C3CC=C4CC(=O)C=C[C@]4(C)[C@@]3(F)[C@@H](O)C[C@@]21C (stereo partly drawn) [euspeclibcmpd2125] | -0.395 |
| CC(C)(CO)C(=O)C(O)NCCC(=O)NCCSSCCNC(=O)CCNC(=O)C(O)C(C)(C)CO (stereo not drawn) [euspeclibcmpd1231] | -0.621 |
| CCCCNC(=O)NS(=O)(=O)c1ccc(OC)cc1 | 1.61 |
| CC1(C)O[C@@H]2CC3C4CC=C5CC(=O)C=C[C@]5(C)[C@@]4(F)[C@@H](O)C[C@]3(C)[C@]2(C(=O)CO)O1 (stereo partly drawn) [euspeclibcmpd303] | -0.909 |
| CCCOc1cc(N)ccc1C(=O)OCCN(CC)CC [euspeclibcmpd379] | 0.431 |
| CCCCCN=C(N)NN=Cc1c[nH]c2ccc(OC)cc12 [euspeclibcmpd723] | -0.285 |
| CCOc1ccc(C(=O)c2ccc(O)c(O)c2O)cc1 [euspeclibcmpd1369] | 0.486 |
| Cc1cc(=O)cc(O)o1 [euspeclibcmpd1585] | 0.226 |
| COC(=O)C(c1ccccc1Cl)N1CCc2sccc2C1 (stereo not drawn) [euspeclibcmpd599] | -0.316 |
| O=C(OOC(=O)c1ccccc1)c1ccccc1 [euspeclibcmpd511] | -0.314 |
| CC(=O)OCC(CCn1cnc2c[nH]c(=N)nc21)COC(C)=O [euspeclibcmpd712] | 0.533 |
| CC1=CC(=O)c2ccccc2C1=O [euspeclibcmpd446] | 5.02 (active) |
| N#CC(c1ccc(Cl)cc1)c1c(Cl)cc(-n2ncc(=O)[nH]c2=O)cc1Cl (stereo not drawn) [euspeclibcmpd478] | 15 (active) |
| COCCCOc1cc(C[C@@H](C[C@H](N)[C@@H](O)CC(C(=O)NCC(C)(C)C(N)=O)C(C)C)C(C)C)ccc1OC (stereo partly drawn) [euspeclibcmpd873] | 0.194 |
| O=C(O[C@@H]1Cc2c(O)cc(O)cc2O[C@@H]1c1cc(O)c(O)c(O)c1)c1cc(O)c(O)c(O)c1 [euspeclibcmpd1546] | 1.25 |
